TDP1 cell noCPT: qHTS for Inhibitors of human tyrosyl-DNA phosphodiesterase 1 (TDP1): qHTS in cells in absence of CPT. DT40 Tdp1-/- hTDP1 cells, no CPT, ATP luminescence, 48 h. Potency, µM (titrated, usually from 46.2 µM), inactives show top-dose activity change, negative = growth inhibition, actives largely listed as inhibitors. actives 15% (n = 420,000); also: potency is read from the fitted curve at half-maximal effect; nearly all actives have a fitted effect of over 55% in size
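Growth of hTDP1-complemented DT40 Tdp1-knockout cells is measured by ATP luminescence after at least 48 hr compound exposure at 37 °C, with DMSO substituting for the 20 nM CPT used in the parallel screen.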
HT1080-NT tox: kills 2HG-producing HT-1080-NT fibrosarcoma cells | HT-1080-NT fibrosarcoma viability, CellTiter-Glo ATP luminescence, 48 h | Potency, µM (top dose mostly 46.1 µM), for the others: top-dose activity, negative = less viability, most hits filed as cytotoxic | actives 1.6% (n = 360,000);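 also: NT is the 2HG producing partner of a matched IDH1 knockdown line; potency is read from the fitted curve at half-maximal effect; 0% = DMSO-treated cells and -100% = media-only wells without cells; nearly all actives have a fitted effect of over 55% in size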
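HT-1080-NT fibrosarcoma cells (2HG-overproducing), 750 cells/well in RPMI with 5% FBS, dosed after 2 h and incubated 48 h at 37C. CellTiter-Glo luminescence normalized to DMSO and no-cell wells; concentration-response curves fitted and classed.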
IL1B secr inh: blocks inflammasome-driven IL-1 beta release; THP-1 LPS/ATP IL-1B secretion, AlphaLISA, 16 h; stronger effect = lower value; activity change, % at 57.5 µM; actives 4.7% (n = 360,000); in the data active = activity change below about -50%; inconclusive = mostly about -30% to -49%
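THP-1 cells pretreated 1 hr with compounds (up to 57.5 uM final), then stimulated with LPS (250 ng/mL final) plus ATP (1.25 mM final); secreted IL-1B measured by AlphaLISA after 16 hr, decreased signal indicating inhibition.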
DT40 TDP1 CPT: growth inhibition of DT40 Tdp1-/-;hTDP1 cells with camptothecin (screen for TDP1 inhibitors); Potency, µM (doses to about 46.2 µM), without a hit: top-dose activity change, negative = growth inhibition, usual class: inhibitors; actives 12% (n = 420,000); chicken DT40 Tdp1-/-;hTDP1 cells + 20 nM CPT, ATP luminescence, 48 h; AID 686979; also: potency is read from the fitted curve at half-maximal effect; nearly all actives have a fitted effect of over 55% in size
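Chicken DT40 Tdp1-/- cells stably complemented with human TDP1 were seeded at 400 cells/well in medium containing 20 nM camptothecin, exposed to pin-transferred compounds, and grown at 37 °C for at least 48 hr. Viability was read as ATP luminescence.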
HT1080 IDH1KD tx: kills HT-1080 cells with IDH1 knockdown. HT-1080 IDH1 knockdown viability, ATP luminescence, 48 h. Potency, µM (titrated, usually from 46.1 µM), for inactives: at the top dose activity, negative = toxicity, actives largely listed as cytotoxic. actives 2% (n = 360,000). AID 686971;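 also: potency is read from the fitted curve at half-maximal effect; 0% = DMSO wells and -100% = cell-free medium wells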
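Viability of IDH1-knockdown HT-1080 fibrosarcoma cells was assessed by CellTiter-Glo after 48 h at 37 °C with titrated compound; concentration-effect curves were classified by fit quality and response size.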
* marks the source's active call; other numbers are inactive results; ? = inconclusive; · = no result shown; ! = a repeat was not active. An excerpt weighted towards active compounds, which were near 19% of everything screened. Unless noted, calls follow the shape of the dose curve; as a rule, active = well fitted curve in the direction sought with a large enough effect; inconclusive = small, poorly fitted or top-dose-only effect, or another doubt; inactive = no such curve, though single readings can be large; an effect the other way counts as inactive or inconclusive. Unless noted, % is scaled to controls: 0 for no effect and ±100 for the full control effect.

SMILES | TDP1 cell noCPT | HT1080-NT tox | IL1B secr inh | DT40 TDP1 CPT | HT1080 IDH1KD tx
CCCCCCCCCC(=O)O[C@H]1CC[C@H]2[C@@H]3CCC4=CC(=O)CC[C@@H]4[C@H]3CC[C@]12C | -0.1% | · | · | 18.9% | ·
COC(=O)C1=C(c2cccc(OC)c2OC)C[C@@H]2CC[C@H]1N2C(=O)N1CCOCC1 | -28.7% | 11.8% | 28.3 | -22.5% | 9.9%
CCN(CC)CCN1C(=O)CN=C(c2ccccc2F)c2cc(Cl)ccc21 | 26.6µM* | · | · | ? | ·
Cc1cccc(NC(=S)N2CC3CC(C2)c2cccc(=O)n2C3)c1C (stereo not drawn) | -17.2% | 21.3% | 12.2 | -12.6% | 24.4%
CS(=O)(=O)N1Cc2ccccc2-n2nncc2C1 | -11.3% | 13.6% | 2.6 | -27.9% | 8.3%
Cc1ccc(C2C(=O)NC(=O)NC2=O)cc1 | -23.8% | 29.4% | 0.3 | -0.5% | 16.8%
O=C1NC(=O)C(=Cc2ccc(OCCOc3ccc([N+](=O)[O-])cc3)cc2)C(=O)N1 | ? | 2.9% | -59.1* | ? | 3.5%
O=C(NCc1ccc(Cl)cc1)C1CCCN(C(=O)c2cnn(-c3ccc(F)cc3)c2-n2cccc2)C1 (stereo not drawn) | 5.8µM* | · | · | 8.2µM* | ·
O=C1/C(=C\c2ccc(Cl)c(Cl)c2)N2CCC1CC2 | ? | 0.7% | -79.3* | -8.5% | -7.1%
CC12CC(=O)C3C(CCC4CC=CCC43C)C1CCC2=O (stereo not drawn) | ? | 12.9% | 2.5 | 12.6% | 9.1%
CC(C)=CCC/C(C)=C/CNC(=O)C[C@H]1C[C@H](C(=O)N(C(C)C)C(C)C)[C@@]2(C)c3[nH]c4ccc(Cl)cc4c3CCN2C1=O | ? | 5.2% | 38.3 | ? | 11.1%
Nc1ccccc1C(=O)OCc1ccc([N+](=O)[O-])cc1 | -3.6% | 2.3% | -16.8 | -0.7% | -24.2%
Oc1ccccc1-[n+]1c(-c2ccccc2)cc(-c2ccccc2)cc1-c1ccccc1 | 2.31µM* | 14.6µM* | ? | 1.3µM* | ?
c1ccc(N2CCC3(CCNCC3)CC2)nc1 | ? | · | · | 18.4µM* | ·
COC[C@H]1OC(=O)c2coc3c2[C@@]1(C)C1=C(C3=O)[C@@H]2CCC(=O)[C@@]2(C)C[C@H]1OC(C)=O | 1.84µM* | ? | -101.4* | 0.92µM* | 23.1µM*
CC1Oc2cc3c(-c4c(O)cc(O)c5c(O)c6c(cc45)OC(C)C(C)C6=O)c(O)cc(O)c3c(O)c2C(=O)C1C (stereo not drawn) | 0.116µM* | 4.61µM* | ? | 0.0164µM* | 8.2µM*
[2H]C([2H])([2H])[C@H](N)Cc1ccccc1 | 4.0% | · | · | 3.1% | ·
COCCNC(=O)c1c(N)n(CCC(C)C)c2nc3ccccc3nc12 | 18.4µM* | -2.7% | -115.9* | 11.6µM* | -2.5%
CCOc1cc2[nH]c(=O)n(CCCCC(=O)N3CCN(c4ccccc4)CC3)c(=O)c2cc1OCC | 5.17µM* | · | · | ? | ·
COC(=O)C1=C(c2cccc(OCc3ccccc3)c2)C[C@@H]2CC[C@H]1N2C(=O)NCc1ccc(Cl)cc1 | ? | -3.1% | -29.6 | ? | -15.6%
O=C(CCCCCn1c(=S)[nH]c2ccccc2c1=O)N1CCC2(CC1)OCCO2 | -21.3% | 5.1% | 22.2 | -27.6% | 4.0%
Brc1cccc(CNCCc2ccc3c(c2)OCO3)c1 | ? | -15.0% | -10.1 | ? | -11.5%
Oc1ccc2c3c1O[C@H]1c4oc5ccccc5c4C[C@@]4(O)[C@@H](C2)N(CC2CC2)CC[C@]314 | ? | ? | -64.8* | ? | ?
Cc1ccc(Cn2nc(C(=O)Nc3ccc(Br)cc3)cc2C)cc1 | 11.6µM* | -6.4% | 33.8 | ? | ?
CC(C)COC(=O)N1Cc2ccccc2-n2nncc2C1 | -23.5% | -0.2% | 31.7 | -3.2% | 0.1%
SMILES | TDP1 cell noCPT | HT1080-NT tox | IL1B secr inh | DT40 TDP1 CPT | HT1080 IDH1KD tx
C[C@H]1CC[C@]2(NC1)O[C@H]1C[C@H]3[C@@H]4CC[C@H]5C[C@@H](O)CC[C@]5(C)[C@H]4CC[C@]3(C)[C@H]1[C@@H]2C | ? | · | · | -2.5% | ·
CCN(CC)N=O | 15.8% | -7.6% | -96.7* | -7.6% | 16.2%
O=c1cccc2n1CC1CC2CN2CCCC[C@H]12 (stereo partly drawn) | -5.9% | · | · | 3.7% | ·
CC1(C)CN=C(NCc2ccccc2Cl)S1 | -8.8% | 4.0% | -3.7 | ? | 7.9%
COC(=O)C1=C(c2ccc(OCc3ccccc3)cc2)C[C@@H]2CC[C@H]1N2C(=O)NCc1cccc(OC)c1 | 20.6µM* | 12.8% | -19.1 | 18.4µM* | -2.8%
COc1cc([N+](=O)[O-])cc([N+](=O)[O-])c1N | -19.9% | · | · | -4.7% | ·
COc1cc(CC(C)N)c(OC)cc1Br (stereo not drawn) | 28.3µM* | · | · | ? | ·
COCCCNC(=O)c1c(NC(=O)c2ccco2)n(Cc2ccccc2)c2nc3ccccc3nc12 | 25.9µM* | ? | -3.2 | ? | ?
COCCNC(=O)N1[C@H]2CC[C@@H]1C(C(=O)OC)=C(c1ccc(-c3ccccc3)c(F)c1)C2 | 1.84µM* | -10.5% | -4.7 | 1.84µM* | -15.3%
COC(=O)C1=C(c2ccc(C(C)=O)cc2)C[C@@H]2CC[C@H]1N2C(=O)NCCOc1ccccc1Cl | ? | 6.7% | -0.4 | 23.1µM* | 4.9%
CCc1ccc(NC(=O)c2cccn(Cc3cccc([N+](=O)[O-])c3)c2=O)cc1 | 20.6µM* | · | · | -19.2% | ·
CN1CCc2cc3c(cc2C1C1OC(=O)c2c1ccc1c2OCO1)OCO3 (stereo not drawn) | -4.6% | · | · | 2.9% | ·
O=C(Nc1ccccc1)c1cccn(Cc2ccccc2)c1=O | ? | 0.0% | -10.6 | ? | ?
N#Cc1c(Cl)cccc1Cl | -2.4% | · | · | -7.3% | ·
CCc1nc2ccccc2c(=O)n1-c1ccccc1[N+](=O)[O-] | ? | 8.4% | -3.0 | -21.1% | 3.1%
C=CCC1(C(C)CCC)C(=O)N=C(S)NC1=O (stereo not drawn) | -0.7% | · | · | -2.9% | ·
CC(CNC(=O)c1ccc(CSc2nc3ccncc3n2Cc2ccc(F)cc2)cc1)c1ccccc1 (stereo not drawn) | ? | · | · | 11.8% | ·
CC(=O)O[C@H]1CC[C@@]2(C)C(=CC[C@H]3[C@@H]4CC[C@H](C(C)=O)[C@@]4(C)CC[C@@H]32)C1 | 16.4µM*! | 11.6% | 1.4 | ? | 10.7%
